Test results as given in ChEMBL document CHEMBL4513216, “Probing the Open Global Health Chemical Diversity Library for Multistage-Active Starting Points for Next-Generation Antimalarials” (ACS Infect Dis, 2020).
In all, about 69,000 compounds went through this assay and about 8,600 (12%) showed an effect of 50% or more. The list comes from a sample in which strong results are over-represented; it also holds similar structures and randomly drawn compounds.

System: Plasmodium berghei
Experiment: Screen against P. berghei liver stage (PbLuc), transformed with Luciferase, at 10uM
Type: functional, HepG2
Conditions: tested at 10 uM

Compound	INHIBITION [%]
CO[C@H]1CCN(Cc2ccccn2)[C@@H]2CN(Cc3ccco3)C[C@H]12	-11.1
CCS(=O)(=O)N1CCC(Nc2c(Cl)cccc2C#N)CC1	29.4
Cc1nn(C)c(Cl)c1C1CCCN1C(=O)c1ccncc1 (configuration not stated)	38.5
c1coc(CN2CCn3c(COCC4CC4)nnc3C2)c1	18.5
Cc1ccc(CNC(=O)NCc2nccn2C)c(OC(C)(C)C)c1	43.5
Nc1cc2c(nn1)CCN(C(=O)Cc1ccc3c(c1)CCO3)C2	5.42
O=C(C1CC=CC1)N1CC[C@@H]2O[C@H](COCC3CCOCC3)CC[C@@H]21	21.6
O=C(CCc1cc2n(n1)CCCNC2)N1CCSCC1	-24.7
COCCCSc1ccc(NCc2cscn2)cc1	26.9
CC(O)CN1CCN(Cc2csc(-c3ncccn3)n2)CC1 (configuration not stated)	60.8
Cc1nnc2n1CCN(Cc1nc(-c3ccoc3)no1)C2	-16.75
CCCOC(=O)N1CCCC(c2nnc(CN3CCOCC3)n2C)C1 (configuration not stated)	31.2
COc1c(CNC2CCSc3ccc(F)cc32)c(C)nn1C (configuration not stated)	75.2
Cc1noc(C)c1CN1CCN(CCN(C)C)c2ncccc2C1	23.3
COC(=O)Cn1c(=O)[nH]c2cn(-c3ccc(Br)cc3)c(=O)n21	-38.6
CC(C)c1nnc2n1CCN(C(=O)c1cc3cc(F)ccc3[nH]1)C2	45.7
Cc1cc(CN2CCN(C(=O)NC(C)Cn3cccn3)CC2)no1 (configuration not stated)	-17.78
Cc1ncsc1C(=O)NCCNc1ncccn1	34.7
O=C(Nc1ccc(F)cc1-c1nc(C2CC2)no1)N1CC[C@@H](O)C1	42.1
CNS(=O)(=O)c1cccc(C(C)NCc2ccncc2)c1 (configuration not stated)	32.9
CC(C)CN1CCC(NC(=O)c2ccc(Cl)cc2Cl)CC1	90.2
Cn1nc(-c2ccc(F)cc2)cc1C(=O)NCCn1ccnc1	-0.232

Compound	INHIBITION [%]
CCc1cnc(CN(C(C)=O)C2CCN(CC(=O)N3CCCC3)C2)o1 (configuration not stated)	30.6
Cn1ccnc1CN1CCc2onc(COCC3CC3)c2C1	19.6
COCCO[C@@H]1CCN(C(=O)c2ccnnc2)[C@H]1Cc1cnn(C)c1	53.4
COCc1cc(CNC(=O)c2cc(NC(C)=O)ccc2Cl)n[nH]1	40.6
CC(=O)N1CCC(c2cc(C(F)(F)F)nc3nccn23)CC1	61.9
O=C(NC1CC1)c1cnc(-c2noc3cc(N4CCCCC4)ccc23)s1	95.5
COc1ccc(F)cc1S(=O)(=O)NCCn1cnc(C)cc1=O	41.7
COC1C[C@@H]2CN(C(=O)c3cccc4c3OCCO4)C[C@@H]2C1 (some centres not stated)	40.625
CCCN1CCN(Cc2cc(Cl)cc(Cl)c2)[C@H]2CS(=O)(=O)C[C@H]21	50.5
Cn1cnnc1S(=O)(=O)Cc1cc(Cl)c2c(c1)OCO2	68.4
Cc1ccccc1C1(C(=O)NCCN2CCC(C)CC2)CCOCC1	55.1
O=C(c1cc(Cl)c2c(c1)OCO2)N1CCN(c2ncccn2)CC1	15.4
CC(C)CN1CC[C@H]2OCC[C@@H](C(=O)N3CCCO3)[C@@H]2C1	47.9
OC1(CN2CCCC2)CCCN(Cc2cnc(-c3ccccc3)nc2)C1 (configuration not stated)	45.7
CCn1ccnc1CN1CCCC1C(=O)Nc1nccs1 (configuration not stated)	72.2
O=C(c1ccc[nH]1)N1CCn2cc(Cn3cccn3)nc2C1	74.2
Cc1ccc(C(O)CN(C)Cc2cnn(C)c2)cc1C (configuration not stated)	28.7
Cc1cc(S(C)(=O)=O)c(C)c(S(=O)(=O)NCC2CCC2)c1	54.4
CN(C)c1ccc(C(CNS(=O)(=O)c2cccs2)N2CCCC2)cc1 (configuration not stated)	67.6
Cc1csc2ncc(-c3ccnc(N4CCCC4)n3)c(=O)n12	-71.6
CCOc1ccc(N2CCCN=C2NC(=O)c2ccccc2C)cc1	-11.5
CN(C)C1CCN(C(=O)c2cc3c(s2)CCN3C(=O)C2CC2)CC1	49.1

Compound	INHIBITION [%]
c1cnn(Cc2nnc3n2CCCN(Cc2ccsc2)C3)c1	32.4
CSC1=Nc2c(cnn2-c2ccc(Cl)cc2)C2=NCCCN12	64.8
O=C(NCC1CCS(=O)(=O)C1)N(Cc1ccncc1)C1CC1 (configuration not stated)	-1.15
NC(=O)NCC(=O)N1C[C@@H]2CC[C@H]1CN(Cc1cscn1)C2	7.3
Cc1cccc(CN2CCC3(CCN(c4ncccn4)CC3)C2=O)c1	42
CC(C)c1nccn1-c1cncc(C2CCCN2Cc2cccnc2)n1 (configuration not stated)	27.6
CCc1c(C)nc2ccccc2c1N1CCC(C(=O)NC)CC1	52.2
COCCCN(C)c1cc(C(F)(F)F)nc(-c2cccnc2)n1	59.4
NC(=O)CN1CCc2c(Br)ccc(F)c2C1	-15
O=C(O)C1CCCN1c1nc(-c2ccc(Cl)c(Cl)c2)cc(C(F)(F)F)n1 (configuration not stated)	80.5
CC1CN(CC(=O)N2CCCC2)CCN1c1ccc2nncn2n1 (configuration not stated)	7.67
O=S(=O)(C1CC1)N1CCO[C@H]2[C@H](OCC3CC3)CC[C@@H]21	-2.35
N#CCCn1cnc2c(Br)cc(Br)cc2c1=O	44.2
O=S(=O)(c1cccs1)N1CCCn2cnc(CO)c2C1	26.3
Cc1cc(NC2CCc3ncnn3C2)n2nc(C(F)(F)F)nc2n1 (configuration not stated)	26.9
CCn1c(CN2CCN(CCO)CC2)nc2c(F)cccc21	24.95
Cc1cc(S(C)(=O)=O)c(C)c(S(=O)(=O)N2CCCC(C)C2)c1 (configuration not stated)	63
COCc1cc(NCCc2ccccn2)n2nccc2n1	26.6
CC(C)NC(=O)[C@@H]1CN(Cc2nccs2)C[C@H]2OCC[C@H]21	71.1
Cn1nc(C2CN(C(=O)c3ccncc3)C2)c2nccnc21	22
Cc1cc(C[C@@H]2COC[C@H]2NCc2ccc(Br)s2)on1	31.8
CCOc1ncccc1Cn1cc2[nH]cccc-2c1=O	18

Compound	INHIBITION [%]
CCc1noc(C(C)N2CCCN(Cc3noc(C4CC4)n3)CC2)n1 (configuration not stated)	15.7
Cc1ccccc1C(C#N)NC(=O)CCCOc1cccnc1 (configuration not stated)	31.2
O=C(c1cccnc1N1CCCCC1)N1CCCC(n2ccnc2)C1 (configuration not stated)	22.55
COCCO[C@H]1CCN(c2ccc(C)nn2)[C@H]1Cc1cnn(C)c1	13.7
Cc1cnc(C(=O)N2C[C@H]3CN(Cc4cccs4)C[C@H]3C2)cn1	-18.2
COCCC1(C(=O)O)CCCN(CCc2ccccc2)C1 (configuration not stated)	31.6
CCCN1CCC(NC(=O)Nc2ccc(OC)c(OC)c2)CC1	-4.46
CC(=O)NCC(=O)N1CCOCC(Cc2ccc3c(ccn3C)c2)C1 (configuration not stated)	-2.995
CCn1ncc2c1CCCC2NCc1ccc2c(c1)CCO2 (configuration not stated)	5.03
CC1CCN(c2ncc(C#N)c(N)n2)CC1	-10.3
O=C1CCC(C(=O)NCc2nncn2-c2ccccc2)CN1 (configuration not stated)	51
Cc1noc(CN(Cc2cccs2)C2CCS(=O)(=O)C2)n1 (configuration not stated)	49.8
CC(C)CNC(=O)CC1(Cn2cnnn2)CCCCC1	67.3
Cn1nccc1-c1ncc2c(c1C(=O)O)CCN(Cc1cccnc1)C2	13.7
O=C(CO)N1CCCC2(CCC(=O)N(CC3CC3)C2)C1 (configuration not stated)	33
CCCN1CCCCC1C(=O)Nc1ccc(-c2nnc[nH]2)cc1 (configuration not stated)	-28.6
COc1c(CNC(c2ccccc2)c2nccn2C)c(C)nn1C (configuration not stated)	39.4
CNC(=O)c1sc2ccccc2c1C1CCN(c2nc(C)cc(C)n2)C1 (configuration not stated)	0.696
CC(C)CN1CCS(=O)(=O)[C@@H]2CCN(S(=O)(=O)c3ccccc3)CC[C@@H]21	8.85
COCCN1CCC2(CC1)CCN(Cc1ccccn1)CC2	-67.6
Cc1ccc(CNC(=O)NC(C)CN2CCOCC2)s1 (configuration not stated)	14
COc1cccc(C2c3c(n[nH]c3C)N=C3COC(=O)C32)c1OC (configuration not stated)	-7.77

Compound	INHIBITION [%]
CC(C)(C)NC(=O)Cn1nc(C2CC2)cc(C(F)(F)F)c1=O	28.7
Cc1cnc(C(=O)N2CCCC(c3c(C)c(=O)nc4n3CCC4)C2)cn1 (configuration not stated)	-17.7
CC(C)(C#N)C(=O)Nc1nccn1Cc1ccc(Br)cc1	60.1
CCn1cnnc1C1CCN(C(=O)COCCc2ccccc2)CC1	32
CCNC(=O)c1cc(OC)c2cc(F)cc(C)c2n1	-8.41
CCc1ccc(NC(=O)CC2Cn3ncnc3NC2=O)cc1 (configuration not stated)	-4.76
Cc1cnc(N2CCC(c3ccncc3)CC2)nc1-c1ccnn1C	68
CN(C)c1ccc(CNC(=O)c2ccc(Cl)cc2F)cc1	14.2
Cc1cc(CNS(C)(=O)=O)ccc1N(C)C	25.5
CC1CCN(c2ccc(=O)n(CC(=O)N(C)Cc3ccccc3)n2)CC1	-17.1
Cc1cc(C)nc(CN(C)C(=O)c2ccccc2C2CCNC2)c1 (configuration not stated)	47.2
CC(c1nc(C2CC2)no1)N1CCN(CCc2ccncc2)CC1 (configuration not stated)	-45.9
COc1cccc2c1CCN(C(=O)NCc1nnc3ccccn13)C2	-102
COc1ccc(C(C)NCc2cccs2)cc1Cn1cccn1 (configuration not stated)	10.6
N#Cc1cccc(C(=O)NC2CCc3c(ccc(=O)n3CC3CC3)C2)c1 (configuration not stated)	-19.2
Cc1cccc(CN2CCCC(c3nccs3)C2)n1 (configuration not stated)	43.6
Cn1cc(CN2CC[C@H]3C[C@H](c4nc(C5CC5)cs4)O[C@@H]3C2)cn1	41.8
CC(=O)N(C)C1CCC2(CC1)CNC(=O)c1cc(C)ccc1O2 (configuration not stated)	-20.2
CCc1cc(CN(C)C(=O)c2cc(=O)[nH]c(=O)[nH]2)on1	-34.8
